# The campaign covered roughly 3,300 compounds. About 20 (0.6%) were called active.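 Rule for the calls: active = growth inhibition above 90%, meaning viable cell count cut by more than 90% versus vehicle controls; inactive = growth inhibition below 90%.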 This excerpt belongs to a sample that is enriched for actives.
# Assay: HT29 colon tumor cell growth inhibition, primary screen, imaging, high content imaging, 72 h, CellTiter-Glo (AID 772);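 for condensed nuclei: condensed means nuclear area below control median minus 1.5 SD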
# Details: HCS imaging cell count, at 10 µM, stronger effect = higher value; for condensed nuclei: measured here: percent cells with condensed nuclei
# [1] = measured here: ATP CellTiter-Glo viability
SMILES,growth inhibition,growth inhibition [1],condensed nuclei
Cc1cc(=O)[nH]c(SCC(=O)c2ccccc2)c1C#N,27.9% (inactive),-16.6%,2.93%
C=CCNc1nc(C2(C)CC3(CC(C)(C)OC3=O)C(=O)O2)cs1 (stereo not given),-18.2% (inactive),-56.2%,1.83%
Cn1cc(Br)cc2nc(C(F)(F)F)nc1-2,1.5% (inactive),19.5%,22.8%
CCCCCNC(=O)C(C#N)c1nc2ccccc2nc1N1CC(C)OC(C)C1 (stereo not given),31% (inactive),-14.9%,8.13%
CCN(CC)CCN1C(=O)C(O)=C(C(=O)c2ccco2)C1c1ccccn1 (stereo not given),-51.4% (inactive),-77%,2.14%
CCN(CC)c1ccc2cc(-c3nnc(-c4ccncc4)o3)c(=O)oc2c1,99.1% (active),-9.72%,4.75%
Cn1cc(Cl)nc1C(O)c1ccccc1 (stereo not given),-111% (inactive),-43.7%,2.87%
CC1(C)NC(=O)N(CC(O)COc2ccccc2C(=O)Nc2ccccc2)C1=O (stereo not given),-19.4% (inactive),-40.4%,5.25%
CC12CCC(C(=O)NCCCN3CCOCC3)(OC1=O)C2(C)C (stereo not given),-26.1% (inactive),-11.1%,1.65%
Fc1ccc2[nH]c3c(N4CCN(C5CCCCC5)CC4)ncnc3c2c1,86.8% (inactive),96.8%,43.8%
CN1CCc2nc(SCC(=O)Nc3ccc(Cl)cc3)c(C#N)cc2C1,54.4% (inactive),55.6%,17.3%
CC1(C)Cc2c(sc3nc(SCC#N)n(C4CCCCC4)c(=O)c23)CO1,25.6% (inactive),23.5%,3.8%
CCCOc1ccc(CSC(CC(=O)O)C(=O)O)cc1 (stereo not given),-29% (inactive),-72.1%,0.98%
CN1CCCN=C1COC(=O)C(O)(c1ccccc1)C1CCCCC1 (stereo not given),-62.6% (inactive),-21.5%,2.98%
CCOC(=O)/C(C#N)=C1\Nc2ccccc2N=C1N(CC(C)C)CC(C)C,15.8% (inactive),-0.53%,3.37%
Cc1cc(=O)oc(C)c1C(=O)NCC1CCCO1 (stereo not given),13.8% (inactive),8.51%,7.86%
C=CCn1cnc2c(c1=O)c1nc3ccccc3nc1n2-c1ccc(C)cc1,31.2% (inactive),-2.67%,2.48%
CN(C)CC(O)COc1ccc(-c2ccc(C#N)cc2)cc1 (stereo not given),90.2% (active),86%,7.89%
CC(NC(=O)NCc1cccnc1)(C(F)(F)F)C(F)(F)F,-58% (inactive),-34.9%,7.24%
COc1cccc2c(=O)c(SC(F)(F)C(F)C(F)(F)F)c(C)[nH]c12 (stereo not given),94% (active),65.5%,36.9%
CCCCOC(=O)c1ccc(NC(=O)CSc2nncn2C)cc1,11.7% (inactive),-49.6%,2.84%
CCOC(=O)C1CCN(C(C)=C2C(=O)c3ccccc3C2=O)CC1,-17.6% (inactive),-13.6%,15.2%
CCN(CC)CCN1C(=O)C(=O)/C(=C(/O)c2c(C)[nH]c(C(=O)OC)c2C)C1c1cccc(OC)c1 (stereo not given),-109% (inactive),-54.7%,4.61%
Cc1ccc2[nH]c3c(N4CCOCC4)ncnc3c2c1,-53.8% (inactive),-45.3%,5.07%
CCCOc1ccc(Cl)cc1CN1CCOCC1,-59.3% (inactive),-68.7%,3.51%

# Source: PubChem BioAssay AID772 (SRMLSC, 2007)
